The source of these data is ChEMBL document CHEMBL4513216, “Probing the Open Global Health Chemical Diversity Library for Multistage-Active Starting Points for Next-Generation Antimalarials” (ACS Infect Dis, 2020).

In all, about 69,000 compounds went through this assay and about 8,600 (12%) showed an effect of 50% or more. This is one part of a sample in which strong results are shown more often than they occur.

The assay concerns Plasmodium berghei. The assay is described as follows: Screen against P. berghei liver stage (PbLuc), transformed with Luciferase, at 10uM. It counts as functional, HepG2. Conditions: tested at 10 uM.
As for `Cc1nc(N2CCN(C(=O)c3cccnc3)CC2)cc(-n2cccc2)n1`, the INHIBITION is reported as 32.4%.
As for `Cc1noc(C)c1CN1C[C@@H](NC(=O)N(C)C)[C@H](C(C)C)C1`, the figure is -9.29%; as for `Nc1cncc(C(=O)N2Cc3ccccc3OC3(CCOCC3)C2)c1`, 22%; as for `CN(Cc1cc(C(C)(C)C)n[nH]1)C(=O)c1ccccc1C1CCNC1` (stereo unspecified), -23.2%.
As for `CC(=O)N1CCO[C@@H]2CN(C(=O)c3ccccc3)CC[C@@H]2C1`, the figure is 12.1%.
As for `COCc1noc(-c2ccc(N(C)Cc3cc(C)no3)nc2)n1`, the figure is 33.5%.
As to `O=S(=O)(NCCc1cn2ccccc2n1)N1CCOCC1`, the INHIBITION was 1.74%.
As for `CC(CNc1cncc(-n2cccn2)n1)N(C)c1ccccc1` (stereo unspecified), the figure is 10%; as for `O=C(c1ccoc1)N1CCC2(CC1)C(=O)N(CC1CC1)c1ccccc12`, 29.7%.
For `CCN(CCO)C[C@@H]1CN(c2cc(C(F)(F)F)cc(C)n2)C[C@@H]1CO` the value was 12.9%.
As for `N#Cc1ccccc1OCCN1CCN(C(=O)C2CCCC2)CC1`, the figure is 65.6%; as for `O=C(NCC(F)F)c1ccc(S(=O)(=O)N2CCCC(O)C2)cc1` (stereo unspecified), 37.3%; as for `COc1ccc(OCCc2nnc(NC(C)=O)s2)cc1`, 20.9%.
As to `Cc1nc(C2CCCN(C(=O)c3ccnc(N(C)C)c3)C2)no1` (stereo unspecified), the INHIBITION was -27%.
For `Cc1nc(C)n(CC2CCCN(c3ncnc4c3CCC4)C2)n1` (stereo unspecified) the value was 80.8%; for `Brc1cccnc1OC1CCNCC1`, 51%.
On to `COc1ccc(CN2C[C@H]3C[C@H](CN(C)C)O[C@H]3C2)cc1`, for which the INHIBITION is given as 28.4%.
For `Cc1noc(C)c1CN(C)C(=O)NC1CCOCC1` the value was 22.95%.
For `Nc1ccc(-c2cnc(C3CCCN3)cn2)cn1` (stereo unspecified) the value was -4.175%; for `Fc1ccc(CN2CCC3(CCCN(c4nncs4)C3)C2)cc1` (stereo unspecified), -11.6%; for `O=C(NCCc1ccco1)Nc1cc(C(F)(F)F)c[nH]c1=O`, 4.8%.
As for `O=C(O)c1coc(COc2cccc3cnccc23)n1`, the figure is -2.46%; as for `O=C(c1ccco1)N1CCN2C[C@H](OCc3cccnc3)C[C@H]2C1`, 12.4%; as for `Cc1cnn(CCNCC(O)COc2c(C)ccc(C)c2C)c1` (stereo unspecified), 52.7%.
In the case of `Cc1ncsc1CCN(C)C(=O)CN1CCOc2ccccc2C1`, the INHIBITION is 40.5%.
For `CC(C)(C)c1nc(CN2CCC(c3nc4cc(Cl)ccc4o3)CC2)no1` the value was 56.9%; for `CCc1csc(C2CCCN(C(=O)COc3cc(C)on3)C2)n1` (stereo unspecified), 46.2%.
For `COCc1nc(C(=O)N2CCCC2c2cccs2)cs1` (stereo unspecified) the value was 42%.
In the case of `COc1cccc2c1ccn2CCNC(C)=O`, the INHIBITION was 21%.
Consider `O=C1CCCN1c1cccc(CNCc2nc(-c3ccco3)no2)c1`, for which the INHIBITION came to -8%.
Consider `CCCc1cc(=O)n(CC(=O)NCCOC)c(-n2nc(C)cc2C)n1`, for which the INHIBITION is given as 28.7%.
As for `CN(C)c1ccc(C(=O)Nc2ccn(CCc3ccncc3)n2)cc1`, the figure is 5.91%; as for `COc1ccc2c(c1)nc1n2[C@@H](CNCc2ncccc2C)COC1`, 51%.
As for `Cc1ccc(-n2cc(C(=O)NCc3nnc4n3CCCCC4)nn2)cc1`, the figure is -21.2%; as for `CCc1n[nH]c(C2CN(Cc3nnc(C4CC4)n3C)CCO2)n1` (stereo unspecified), -17.5%; as for `Cc1nsc(N2CCN(Cc3cccc(F)c3)CC2)n1`, 57.6%.
For `O=C(c1ccco1)N1CCO[C@@H]2CN(c3ncc(F)cn3)CC[C@@H]2C1` the value was 42.6%.
`Cc1cccc2[nH]c(C3CCCN3Cc3ccc(CO)o3)nc12` (stereo unspecified): the INHIBITION is listed as -59.5%.
As for `CCn1cc(NC(=O)C(C)n2ncc(Cl)c2C)c(C(=O)NCC(C)C)n1` (stereo unspecified), the figure is 11%; as for `CCC(C)(C)NC(=O)Cn1nnc(CN(C)C(=O)c2ccccc2)n1`, 29.6%.
For `Cc1cc(C)c(CNC(=O)NCC2CCCOC2)c(=O)[nH]1` (stereo unspecified) the value was 27.5%; for `COc1ccccc1C1CC(=O)Nc2c1c(=O)[nH]n2C1CCCC1` (stereo unspecified), 11.7%; for `CCN(CC)C(=O)[C@@H]1C[C@@H](NC(=O)c2ccn(C(C)(C)C)c2)CN1C`, 51.3%.
For `CNC(=O)[C@@H](c1ccccc1F)N1CCC[C@H]1C(=O)NC1CCOCC1`, the INHIBITION is on record as -27.5%.
For `Cc1ccc(-c2cc(CNC(=O)NC3CCCCNC3=O)on2)cc1` (stereo unspecified) the value was -22.1%; for `CC(C)C(=O)N1CCC(Cc2nccnc2Nc2ccccn2)CC1`, 23.4%.
For `COC(=O)c1sccc1CN1CCN(C(=O)c2ccc(C)o2)CC1` the value was 30.9%; for `Cn1ncc2c1NC(=O)CC2c1ccc(F)cc1` (stereo unspecified), 3.46%.
For `COc1nc(C)c(C(=O)NCc2cc(N3CCOCC3)ncn2)s1` the value was 34%.
On to `CSCC[C@H](NC(C)=O)c1nc(CCc2ccccc2)n[nH]1`, for which the INHIBITION was -47.9%.
As for `Cn1ccnc1CN1CCCC1c1noc(C2CC2)n1` (stereo unspecified), the figure is 7.64%.
